Measured values published in PubChem BioAssay AID1159580 (chemical genetic matrix, 2015).
“And” between values parts separate entries of the source, which are not always exact repeats. Equal values may be shown once. In all, about 5,500 compounds went through this assay and about 2,000 (36%) were called active. About 18% were inconclusive and are not listed. Cut-off read from the data, not from the text of the source: active = normalized growth mostly below about 0.91 (no sharp cut-off); inconclusive = no clear call, values can overlap the other calls; inactive = mostly above about 0.92. This is one part of the list.

Test: chemical genetic growth profiling, strain panel (AID 1159580);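 note: tested at 20 µM; growth read once vehicle control cultures reached saturation at 30 °C; 1 = growth at the plate median or of vehicle wells; lower values mean less growth of the strain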
Settings: growth OD

Measured: normalized growth

NS(=O)(=O)c1cc2c(cc1Cl)NC(C1CC3C=CC1C3)NS2(=O)=O (stereo unspecified)
inactive: S. cerevisiae deletion strains, locus YJR075W, strain HOC1, hits give low values 1.02 and 1.01 | S. cerevisiae deletion strains, locus YKL009W, strain mrt4, hits give low values 0.979 | S. cerevisiae deletion strains, locus YKL068W, hits give low values 0.995 | S. cerevisiae deletion strains, locus YKL085W, strain MDH1 (second series), hits give low values 0.946 | S. cerevisiae deletion strains, locus YKL085W, strain MDH1, hits give low values 0.946 | S. cerevisiae deletion strains, locus YKL160W, strain elf1, hits give low values 1.01 | S. cerevisiae deletion strains, locus YKL190W, strain CNB1, hits give low values 0.991 | S. cerevisiae deletion strains, locus YKR001C, strain vps1, hits give low values 0.997 | S. cerevisiae deletion strains, locus YKR026C, strain gcn3, hits give low values 0.976 | S. cerevisiae deletion strains, locus YKR091W, strain srl3, hits give low values 0.989 | S. cerevisiae deletion strains, locus YLL001W, strain dnm1, hits give low values 0.987 | S. cerevisiae deletion strains, locus YLL026W, hits give low values 0.988 | S. cerevisiae deletion strains, locus YLL041C, strain sdh2, hits give low values 0.997 | S. cerevisiae deletion strains, locus YLR027C, strain aat2, hits give low values 0.995 | S. cerevisiae deletion strains, locus YLR039C, strain RIC1, hits give low values 0.981 | S. cerevisiae deletion strains, locus YLR058C, strain SHM2, hits give low values 0.979 | S. cerevisiae deletion strains, locus YLR102C, strain apc9, hits give low values 0.984 | S. cerevisiae deletion strains, locus YLR113W, strain HOG1, hits give low values 1.07 | S. cerevisiae deletion strains, locus YLR221C, strain rsa3, hits give low values 1 | S. cerevisiae deletion strains, locus YLR258W, strain gsy2, hits give low values 0.98 | S. cerevisiae deletion strains, locus YLR262C, strain YPT6 (second series), hits give low values 0.999 | S. cerevisiae deletion strains, locus YLR262C, strain YPT6, hits give low values 0.962 | S. cerevisiae deletion strains, locus YLR268W, strain sec22, hits give low values 0.973 | S. cerevisiae deletion strains, locus YLR320W, strain mms22, hits give low values 0.99 | S. cerevisiae deletion strains, locus YLR330W, strain CHS5, hits give low values 0.989 | S. cerevisiae deletion strains, locus YLR342W, strain FKS1 (second series), hits give low values 1.1 | S. cerevisiae deletion strains, locus YLR342W, strain FKS1, hits give low values 0.995 | S. cerevisiae deletion strains, locus YLR357W, strain rsc2, hits give low values 0.984 | S. cerevisiae deletion strains, locus YLR370C, strain arc18, hits give low values 0.992 | S. cerevisiae deletion strains, locus YLR371W, strain rom2, hits give low values 0.995 | S. cerevisiae deletion strains, locus YLR384C, strain iki3, hits give low values 0.993 | S. cerevisiae deletion strains, locus YLR418C, strain cdc73, hits give low values 0.961 | S. cerevisiae deletion strains, locus YML016C, strain PPZ1, hits give low values 0.998 | S. cerevisiae deletion strains, locus YML032C, strain rad52, hits give low values 1.02 | S. cerevisiae deletion strains, locus YML120C, strain ndi1, hits give low values 1 | S. cerevisiae deletion strains, locus YML124C, strain tub3, hits give low values 1 | S. cerevisiae deletion strains, locus YMR058W, strain fet3, hits give low values 0.996 | S. cerevisiae deletion strains, locus YMR078C, strain ctf18, hits give low values 0.986 | S. cerevisiae deletion strains, locus YMR125W, strain sto1, hits give low values 0.973 | S. cerevisiae deletion strains, locus YMR129W, hits give low values 0.981 | S. cerevisiae deletion strains, locus YMR205C, strain PFK2, hits give low values 0.951 | S. cerevisiae deletion strains, locus YMR223W, strain ubp8, hits give low values 1.05 | S. cerevisiae deletion strains, locus YMR231W, strain pep5, hits give low values 0.992 | S. cerevisiae deletion strains, locus YMR263W, strain SAP30, hits give low values 0.988 | S. cerevisiae deletion strains, locus YMR307W, strain GAS1, hits give low values 1.06 and 1 | S. cerevisiae deletion strains, locus YNL067W, strain RPL9B, hits give low values 1 | S. cerevisiae deletion strains, locus YNL071W, strain lat1, hits give low values 0.986 | S. cerevisiae deletion strains, locus YNL128W, strain TEP1, hits give low values 0.94 | S. cerevisiae deletion strains, locus YNL153C, strain GIM3, hits give low values 0.981 | S. cerevisiae deletion strains, locus YNL175C, strain NOP13, hits give low values 0.978 | S. cerevisiae deletion strains, locus YNL183C, strain NPR1, hits give low values 0.978 | S. cerevisiae deletion strains, locus YNL197C, strain WHI3, hits give low values 0.982 | S. cerevisiae deletion strains, locus YNL209W, strain ssb2, hits give low values 1 | S. cerevisiae deletion strains, locus YNL224C, strain SQS1, hits give low values 0.992 | S. cerevisiae deletion strains, locus YNL233W, strain BNI4, hits give low values 1 | S. cerevisiae deletion strains, locus YNL248C, strain rpa49, hits give low values 0.999 | S. cerevisiae deletion strains, locus YNL250W, strain rad50, hits give low values 0.999 | S. cerevisiae deletion strains, locus YNL271C, strain bni1, hits give low values 1 | S. cerevisiae deletion strains, locus YNL298W, strain CLA4, hits give low values 0.988 | S. cerevisiae deletion strains, locus YNL307C, strain MCK1, hits give low values 1.02 | S. cerevisiae deletion strains, locus YNL322C, strain KRE1 (second series), hits give low values 1 | S. cerevisiae deletion strains, locus YNL322C, strain KRE1, hits give low values 0.988 | S. cerevisiae deletion strains, locus YNR049C, strain mso1, hits give low values 0.989 | S. cerevisiae deletion strains, locus YNR052C, strain pop2, hits give low values 0.987 | S. cerevisiae deletion strains, locus YOL006C, strain TOP1, hits give low values 1.02 | S. cerevisiae deletion strains, locus YOL012C, strain htz1 1.21 | S. cerevisiae deletion strains, locus YOL147C, strain pex11, hits give low values 0.993 | S. cerevisiae deletion strains, locus YOR001W, strain rrp6, hits give low values 0.997 | S. cerevisiae deletion strains, locus YOR061W, strain CKA2, hits give low values 0.959 | S. cerevisiae deletion strains, locus YOR069W, strain VPS5, hits give low values 0.995 | S. cerevisiae deletion strains, locus YOR070C, strain gyp1, hits give low values 0.993 | S. cerevisiae deletion strains, locus YOR080W, strain dia2, hits give low values 0.993 | S. cerevisiae deletion strains, locus YOR083W, strain WHI5 (second series), hits give low values 0.989 | S. cerevisiae deletion strains, locus YOR083W, strain WHI5, hits give low values 1 | S. cerevisiae deletion strains, locus YOR106W, strain vam3, hits give low values 1 | S. cerevisiae deletion strains, locus YOR136W, strain idh2, hits give low values 0.998 | S. cerevisiae deletion strains, locus YOR144C, strain elg1, hits give low values 0.991 | S. cerevisiae deletion strains, locus YOR184W, strain ser1, hits give low values 1.06 | S. cerevisiae deletion strains, locus YOR231W, strain MKK1, hits give low values 1.06 | S. cerevisiae deletion strains, locus YOR265W, strain rbl2, hits give low values 0.999 | S. cerevisiae deletion strains, locus YOR270C, strain vph1, hits give low values 0.984 | S. cerevisiae deletion strains, locus YOR290C, strain snf2, hits give low values 1.01 | S. cerevisiae deletion strains, locus YOR316C, strain cot1, hits give low values 0.98 | S. cerevisiae deletion strains, locus YPL051W, strain arl3, hits give low values 0.997 | S. cerevisiae deletion strains, locus YPL055C, strain LGE1, hits give low values 0.977 | S. cerevisiae deletion strains, locus YPL078C, strain atp4, hits give low values 0.998 | S. cerevisiae deletion strains, locus YPL106C, strain sse1, hits give low values 0.96 | S. cerevisiae deletion strains, locus YPL240C, strain hsp82, hits give low values 0.982 | S. cerevisiae deletion strains, locus YPL241C, strain CIN2, hits give low values 0.981 and 0.988 | S. cerevisiae deletion strains, locus YPL256C, strain CLN2, hits give low values 1.04 | S. cerevisiae deletion strains, locus YPR119W, strain clb2, hits give low values 0.996 | S. cerevisiae deletion strains, locus YPR141C, strain kar3, hits give low values 0.979 | S. cerevisiae deletion strains, locus YPR163C, strain tif3, hits give low values 0.997 | S. cerevisiae deletion strains, locus YPR167C, strain met16, hits give low values 0.977 | S. cerevisiae deletion strains, strain wtn01, hits give low values 0.969 | S. cerevisiae strains, strain wild type, hits give low values 0.998
